Experimental findings from PubChem BioAssay (EPA / NIEHS) are described below.

A word on the AC50: it is the concentration at which the activity in the assay is half-maximal.

Calls of active or inactive are those of the source. How the source made its calls: active means hit-call score of the fitted dose curve at least 0.9, where 1 is the maximum; inactive means score below 0.9.

What all share (settings): mRNA level, 48 h; actives raise or lower the signal
Read-out in assay [1]: Bcl-2 (BAX) gene, BAX (gene 581)
In words: LTEA_HepaRG_BAX: Life Technologies and Expression Analysis (LTEA) Assay for Bcl-2 (BAX) gene using HepaRG (AID 2283470). The procedure, abridged:
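Gene expression measured by Fluidigm qRT-PCR with three housekeeping genes for normalisation. HepaRG cells, plated 48 h beforehand, treated 48 h at up to 100 uM (8-point, half-log) in 0.5% DMSO. Bidirectional fitting versus DMSO.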

Read-out in assay [2]: adenosine kinase (ADK) gene, ADK (gene 132)
In words: LTEA_HepaRG_ADK: Life Technologies and Expression Analysis (LTEA) Assay for adenosine kinase (ADK) gene using HepaRG (AID 2283471). The procedure, abridged:
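HepaRG (human liver), 48 h chemical exposure, 8-pt half-log series, top 100 uM, 0.5% DMSO vehicle. Readout: ADK mRNA by qRT-PCR vs housekeeping genes; bidirectional curve fit relative to DMSO baseline.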

Read-out in assay [3]: Alpha-fetoprotein (AFP) gene, AFP (gene 174)
In words: LTEA_HepaRG_AFP: Life Technologies and Expression Analysis (LTEA) Assay for Alpha-fetoprotein (AFP) gene using HepaRG (AID 2283472). The procedure, abridged:
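AFP transcript measured by TaqMan qRT-PCR with three housekeeping genes for normalization, after 48 h chemical treatment of HepaRG cells (top 100 uM, half-log steps, 0.5% DMSO). Gain or loss fitted against vehicle.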

Read-out in assay [4]: Apolipoprotein A-V (APOA5) gene, APOA5 (gene 116519)
In words: LTEA_HepaRG_APOA5: Life Technologies and Expression Analysis (LTEA) Assay for Apolipoprotein A-V (APOA5) gene using HepaRG (AID 2283474). The procedure, abridged:
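Readout is APOA5 transcript level by qRT-PCR on Fluidigm dynamic arrays, normalized to three housekeeping genes. HepaRG cultures received chemicals for 48 h at up to 100 uM (half-log steps, 0.5% DMSO), with gain or loss scored relative to DMSO.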

Read-out in assay [5]: Apoptosis regulator Bcl-2 (Homo sapiens) (UniProt P10415)
In words: LTEA_HepaRG_BCL2: Life Technologies and Expression Analysis (LTEA) Assay for Bcl-2 gene using HepaRG (AID 2283475). In short, it runs like this:
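qRT-PCR of BCL2 transcript, normalized to three housekeeping genes (ACTB, GAPDH, POLR2A), after 48 h chemical exposure of HepaRG cells; concentrations top 100 uM with half-log dilutions, 0.5% DMSO vehicle, duplicates; changes up or down fitted relative to vehicle.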

Read-out in assay [6]: Bcl-2 (BID) gene, BID (gene 637)
In words: LTEA_HepaRG_BID: Life Technologies and Expression Analysis (LTEA) Assay for Bcl-2 (BID) gene using HepaRG (AID 2283476). In short, it runs like this:
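Duplicate 48 h treatments of HepaRG cells in serum-free induction medium spanned 100 uM downward in half-log steps, 0.5% DMSO. Transcript change quantified by qRT-PCR against three housekeeping genes, fitted up or down versus DMSO.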

Read-out in assay [7]: Caspase-3 (Homo sapiens) (UniProt P42574)
In words: LTEA_HepaRG_CASP3: Life Technologies and Expression Analysis (LTEA) Assay for cysteine-aspartic acid protease (CASP3) using HepaRG (AID 2283477). In short, it runs like this: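 Read-out is CASP3 mRNA level by TaqMan qRT-PCR in human HepaRG cells after 48 h chemical exposure. Eight half-log concentrations topping at 100 uM were tested in 0.5% DMSO; gain or loss was fitted relative to DMSO.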

Read-out in assay [8]: Cytochrome P450 (CYP24A1), CYP24A1 (gene 1591)
In words: LTEA_HepaRG_CYP24A1: Life Technologies and Expression Analysis (LTEA) Assay for Cytochrome P450 (CYP24A1) using HepaRG (AID 2283478). The procedure, abridged:
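HepaRG, 48 h chemical exposure, 8-pt half-log CRC from 100 uM, 0.5% DMSO vehicle, duplicates. Endpoint: CYP24A1 mRNA by Fluidigm TaqMan qRT-PCR, normalized ACTB/GAPDH/POLR2A; gain/loss fit vs DMSO.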

Read-out in assay [9]: Cytochrome P450 (CYP1A2), CYP1A2 (gene 1544)
In words: LTEA_HepaRG_CYP1A2: Life Technologies and Expression Analysis (LTEA) Assay for Cytochrome P450 (CYP1A2) using HepaRG (AID 2283479). The procedure, abridged:
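CYP1A2 transcript induction or loss, quantified by Fluidigm qRT-PCR against three housekeeping genes, was fitted bidirectionally against 0.5% DMSO controls. Human HepaRG cells received eight half-log concentrations from 100 uM over 48 h.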

Read-out in assay [10]: cysteine-aspartic acid protease (CASP8), CASP8 (gene 841)
In words: LTEA_HepaRG_CASP8: Life Technologies and Expression Analysis (LTEA) Assay for cysteine-aspartic acid protease (CASP8) using HepaRG (AID 2283480). In short, it runs like this:
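Concentration-response in duplicate up to 100 uM (half-log steps, 0.5% DMSO) on differentiated HepaRG cultures for 48 h. Expression change of CASP8 mRNA is determined by TaqMan qRT-PCR with housekeeping-gene normalization.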

Read-out in assay [11]: Cytochrome P450 (CYP2B6), CYP2B6 (gene 1555)
In words: LTEA_HepaRG_CYP2B6: Life Technologies and Expression Analysis (LTEA) Assay for Cytochrome P450 (CYP2B6) using HepaRG (AID 2283481). The procedure, abridged: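 HepaRG cells plated 48 h, switched to serum-free induction medium, then dosed 48 h (8 points, half-log from 100 uM, 0.5% DMSO). RNA isolated; CYP2B6 expression measured by qRT-PCR; gain or loss fitted relative to DMSO.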

Read-out in assay [12]: Cytochrome P450 2C19 (Homo sapiens) (UniProt P33261)
In words: LTEA_HepaRG_CYP2C19: Life Technologies and Expression Analysis (LTEA) Assay for CYP2C19 using HepaRG (AID 2283482). In short, it runs like this:
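Transcript levels of CYP2C19 were quantified by qRT-PCR after HepaRG cells were treated for 48 hours with test chemicals up to 100 uM (eight half-log concentrations, 0.5% DMSO vehicle). Gain or loss of signal was fitted relative to DMSO.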

Read-out in assay [13]: CYP2C8 (gene 1558)
In words: LTEA_HepaRG_CYP2C8: Life Technologies and Expression Analysis (LTEA) Assay for CYP2C8 using HepaRG (AID 2283483). The procedure, abridged:
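This is a transcriptional endpoint in HepaRG cultures: 48 h exposure, highest concentration 100 uM. CYP2C8 mRNA is quantified by TaqMan qRT-PCR.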

Read-out in assay [14]: CYP2C9 (gene 1559)
In words: LTEA_HepaRG_CYP2C9: Life Technologies and Expression Analysis (LTEA) Assay for CYP2C9 using HepaRG (AID 2283484). In short, it runs like this:
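Eight-point concentration-response (highest 100 uM, half-log dilutions) in HepaRG cells for 48 h; CYP2C9 expression by qRT-PCR normalized to ACTB, GAPDH, POLR2A. Bidirectional fit, DMSO baseline.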

Read-out in assay [15]: CYP2E1 (gene 1571)
In words: LTEA_HepaRG_CYP2E1: Life Technologies and Expression Analysis (LTEA) Assay for CYP2E1 using HepaRG (AID 2283485). The procedure, abridged: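 CYP2E1 transcript measured by Fluidigm qRT-PCR against three housekeeping genes in human HepaRG cells treated 48 h (top 100 uM, half-log steps, 0.5% DMSO vehicle). Gain or loss fitted relative to DMSO baseline.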

Read-out in assay [16]: CYP4A11 (gene 1579)
In words: LTEA_HepaRG_CYP4A11: Life Technologies and Expression Analysis (LTEA) Assay for CYP4A11 using HepaRG (AID 2283486). In short, it runs like this: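 HepaRG, 48 h chem exposure, 8 conc (100 uM top, half-log), 0.5% DMSO vehicle; qRT-PCR readout, housekeeping-gene normalized; bidirectional curve fit vs DMSO baseline.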

Read-out in assay [17]: DNA damage-inducible transcript 3 (DDIT3), DDIT3 (gene 1649)
In words: LTEA_HepaRG_DDIT3: Life Technologies and Expression Analysis (LTEA) Assay for DNA damage-inducible transcript 3 (DDIT3) using HepaRG (AID 2283488). In short, it runs like this: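 DDIT3 transcript was quantified by qRT-PCR with ACTB/GAPDH/POLR2A normalization after 48 h chemical treatment of differentiated HepaRG cells in 0.5% DMSO. Dosing was eight-point, half-log, top 100 uM, duplicate wells. Curves fitted bidirectionally versus DMSO.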

Read-out in assay [18]: Pro-epidermal growth factor (Homo sapiens) (UniProt P01133)
In words: LTEA_HepaRG_EGF: Life Technologies and Expression Analysis (LTEA) Assay for Epidermal growth factor (EGF) using HepaRG (AID 2283489). In short, it runs like this:
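HepaRG, 48 h dosing, 100 uM top, half-log x8, 0.5% DMSO. Readout: TaqMan qRT-PCR (Fluidigm array), housekeeping-normalized. Gain or loss of signal fit vs DMSO.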

Read-out in assay [19]: BCL2L11 (gene 10018)
In words: LTEA_HepaRG_BCL2L11: Life Technologies and Expression Analysis (LTEA) Assay for Bcl-2 (BCL2L11) gene using HepaRG (AID 2283473). In short, it runs like this:
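Read-out is BCL2L11 transcript level by qRT-PCR, normalized to three housekeeping genes and fitted bidirectionally against 0.5% DMSO vehicle. HepaRG cells received chemicals for 48 h in serum-free induction medium, 100 uM down in half-log dilutions.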

Read-out in assay [20]: Cytochrome P450 3A4 (Homo sapiens) (UniProt P08684)
In words: LTEA_HepaRG_CYP3A4: Life Technologies and Expression Analysis (LTEA) Assay for CYP3A4 using HepaRG (AID 2283487). In short, it runs like this: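 CYP3A4 transcript measured by TaqMan qRT-PCR and normalized to three housekeeping genes after 48 h chemical exposure of human HepaRG cells. Top concentration 100 uM, half-log steps, 0.5% DMSO vehicle; gain or loss fitted against DMSO baseline.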

Apoptosis regulator Bcl-2 (Homo sapiens), sequence (P10415 whole entry, looked up): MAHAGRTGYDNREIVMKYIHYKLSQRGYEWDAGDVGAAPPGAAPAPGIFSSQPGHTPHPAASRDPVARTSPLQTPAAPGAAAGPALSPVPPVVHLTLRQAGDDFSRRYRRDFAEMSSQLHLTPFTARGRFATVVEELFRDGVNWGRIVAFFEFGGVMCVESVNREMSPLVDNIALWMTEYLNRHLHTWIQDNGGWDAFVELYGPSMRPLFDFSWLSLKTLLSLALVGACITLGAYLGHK
Cytochrome P450 2C19 (Homo sapiens), sequence (P33261 whole entry, looked up): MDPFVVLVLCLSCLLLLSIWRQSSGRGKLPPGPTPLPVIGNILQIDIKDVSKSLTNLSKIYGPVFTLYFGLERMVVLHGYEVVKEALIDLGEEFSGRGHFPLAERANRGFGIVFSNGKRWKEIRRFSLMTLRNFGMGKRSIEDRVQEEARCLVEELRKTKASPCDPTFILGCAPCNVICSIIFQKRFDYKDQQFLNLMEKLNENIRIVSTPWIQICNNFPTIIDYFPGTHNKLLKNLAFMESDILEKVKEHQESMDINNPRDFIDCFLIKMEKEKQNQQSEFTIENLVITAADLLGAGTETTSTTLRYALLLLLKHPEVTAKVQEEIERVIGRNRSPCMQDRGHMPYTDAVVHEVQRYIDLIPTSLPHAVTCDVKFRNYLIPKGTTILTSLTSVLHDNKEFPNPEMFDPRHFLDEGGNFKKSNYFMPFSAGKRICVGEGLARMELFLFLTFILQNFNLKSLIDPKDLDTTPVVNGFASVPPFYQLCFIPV
Caspase-3 (Homo sapiens), sequence (P42574 whole entry, looked up): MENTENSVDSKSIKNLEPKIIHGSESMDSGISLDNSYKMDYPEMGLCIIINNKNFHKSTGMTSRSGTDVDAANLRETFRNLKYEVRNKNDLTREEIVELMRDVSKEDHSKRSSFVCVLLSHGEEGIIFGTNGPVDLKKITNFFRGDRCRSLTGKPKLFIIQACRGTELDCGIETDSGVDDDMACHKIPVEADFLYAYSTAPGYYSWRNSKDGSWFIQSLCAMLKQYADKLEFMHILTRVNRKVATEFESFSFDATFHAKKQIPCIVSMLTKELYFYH
Cytochrome P450 3A4 (Homo sapiens), sequence (P08684 whole entry, looked up): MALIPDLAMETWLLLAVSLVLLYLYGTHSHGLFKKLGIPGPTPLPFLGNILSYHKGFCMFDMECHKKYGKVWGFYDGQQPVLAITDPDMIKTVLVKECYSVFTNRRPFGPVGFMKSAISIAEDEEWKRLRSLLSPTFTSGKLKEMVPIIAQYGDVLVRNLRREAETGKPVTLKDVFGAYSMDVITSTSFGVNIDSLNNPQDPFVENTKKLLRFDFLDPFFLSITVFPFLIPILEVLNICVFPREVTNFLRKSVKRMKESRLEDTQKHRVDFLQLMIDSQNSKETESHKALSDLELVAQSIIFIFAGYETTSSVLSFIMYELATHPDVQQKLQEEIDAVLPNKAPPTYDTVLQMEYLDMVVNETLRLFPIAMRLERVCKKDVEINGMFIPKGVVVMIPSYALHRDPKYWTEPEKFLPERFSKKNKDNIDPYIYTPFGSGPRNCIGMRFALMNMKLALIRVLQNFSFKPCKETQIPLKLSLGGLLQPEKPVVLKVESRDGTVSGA

For `Oc1ccc2ccccc2c1`, the result in assay [1], in assay [2], in [3], in [4], in [5] and in assay [6] was inactive. Further, the compound was called inactive in assay [7], in assay [8], in assay [10], in assay [11], in assay [12] and in assay [13]. Further, the result in assay [14], in [15], in [16], in assay [17] and in assay [18] was inactive. In addition, the half-maximal activity concentration (AC50) in assay [9] is 78.1 µM (active).
In the case of `CCCCCCCCCC(=O)O`, the result in assay [1], in assay [2], in [3], in assay [19], in [4] and in assay [5] was inactive. For the same compound, the call in assay [6], in assay [7], in assay [9], in [10], in assay [11] and in [12] was inactive. Moreover, the compound was called inactive in [13], in assay [14], in assay [15], in [16], in assay [17] and in assay [18].
Take `CN(C)c1ccc(C(=C2C=CC(=[N+](C)C)C=C2)c2ccc(N(C)C)cc2)cc1`: the result in assay [1], in [6] and in assay [10] was inactive. In addition, the AC50 in [2] was 20.7 µM (active); in [3] it was 1.91 µM (active); in assay [5], 5 µM (active); in [7], 12.1 µM (active); in assay [9], 2.05 µM (active); in [11], 3.45 µM (active). Moreover, the AC50 was 5.94 µM (active) in assay [12]; 3.61 µM (active) in assay [13]; 3.82 µM (active) in assay [14]; 2.31 µM (active) in [15]; 3.37 µM (active) in [16]; 1.38 µM (active) in assay [17]. In addition, the half-maximal activity concentration (AC50) in [18] is 88.8 µM (active).
As for `O=C(OCCCCCCOC(=O)c1ccccc1)c1ccccc1`, the outcome in [1], in assay [2], in assay [3], in assay [4], in assay [5] and in [6] was inactive. Besides, the call in assay [7], in [10], in assay [11], in assay [12], in assay [13] and in assay [14] was inactive. Also, the call in assay [15], in assay [16], in assay [20], in assay [17] and in assay [18] was inactive. Further, the half-maximal activity concentration (AC50) in assay [9] is 12.5 µM (active).
For the compound `CCN(Cc1cccc(S(=O)(=O)O)c1)c1ccc(C(=C2C=CC(=[N+](CC)Cc3cccc(S(=O)(=O)O)c3)C=C2)c2ccccc2S(=O)(=O)[O-])cc1`, the call in assay [1], in [2], in [3], in [5], in assay [6] and in assay [7] was inactive. The call in assay [8], in assay [9], in assay [10], in assay [11], in assay [12] and in assay [13] was inactive. The compound was classed as inactive in assay [14], in assay [15], in assay [16], in assay [20], in assay [17] and in assay [18].
Regarding `O=C1c2ccccc2C(=O)N1CCc1noc(-c2ccc(CN3CCCCCC3)s2)n1`, the outcome in [1], in [2], in [3], in assay [5], in assay [6] and in assay [7] was inactive. Further, the outcome in assay [10], in assay [12], in assay [13], in [14], in [15] and in [16] was inactive. Further, the call in assay [17] and in [18] was inactive. In addition, the figures for the half-maximal activity concentration (AC50) in assay [9] and in [11] were 6.97 µM (active) and 27.9 µM (active), respectively.
